Screening data as filed in PubChem.
Rows were chosen to be rich in hits. Some 19% of all compounds tested hit in one or more screens of this group.
HepG2 viability: kills HepG2 cells in TGF-b inhibitor counter-screen | HepG2 CAGA-GFP viability, ATP luminescence, 18 h | Potency, µM (series often up to 46.1 µM), inactives show top-dose activity change, negative = cytotoxicity, usual class: cytotoxic | 0.76% of 410,000 active | AID 588856; note: potency is the fitted concentration of half-maximal effect
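HepG2 CAGA-GFP cells (1000/well, DMEM with 1% FBS) received compound, then TGF-beta at 500 pg/mL final, and were incubated 18 hours at 37 degrees C. Viability was read by CellTiter-Glo luminescence. Media-only wells were set as complete cell-killing and DMSO as no toxicity.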
IL1B secr inh: inhibitors of inflammasome signaling (IL-1 beta secretion); THP-1 LPS/ATP IL-1B secretion, AlphaLISA, 16 h; hits give low values; activity change, % at 57.5 µM; 4.7% of 360,000 active; AID 743279; in the data active = activity change below about -50%; inconclusive = mostly about -30% to -49%; note: % is set by controls: 0 for no effect and ±100 for the full control effect
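Secreted IL-1B measured by AlphaLISA bead assay after 16 h compound exposure of THP-1 cells; compounds (final up to 57.5 uM) added 1 h before LPS (250 ng/mL) and ATP (1.25 mM) stimulation; lower signal means less secretion.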
DT40 TDP1 no CPT: qHTS for Inhibitors of human tyrosyl-DNA phosphodiesterase 1 (TDP1): qHTS in cells in absence of CPT | DT40 Tdp1-/- hTDP1 cells, no CPT, ATP luminescence, 48 h | Potency, µM (titrated, usually from 46.2 µM), inactives show at the highest dose activity change, negative = growth inhibition, actives largely listed as inhibitors | 15% of 420,000 active | AID 686978, 2013; note: potency is the fitted concentration of half-maximal effect; % is set by controls: 0 for no effect and ±100 for the full control effect; nearly all actives have a fitted effect of over 55% in size
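Readout: luminescence from CellTiter-Glo after 30 min in the dark at RT. Cells: DT40 Tdp1-/- with stable hTDP1, 400/well. Exposure: compounds alone, ≥48 hr, 37 °C.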
TGFb SMAD3 inh: inhibitors of TGF-b signaling | Potency, µM (series often up to 46.1 µM), without a hit: at the top dose activity, negative = inhibition, actives largely listed as inhibitors | HepG2 CAGA-GFP TGF-b/SMAD3 reporter, GFP fluorescence, 18 h; TGF-beta stimulated, 500 pg/mL final | 1.2% of 410,000 active; note: potency is the fitted concentration of half-maximal effect; % is set by controls: 0 for no effect and ±100 for the full control effect; nearly all actives have a fitted effect of over 65% in size
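TGF-beta reporter screen: HEPG2 CAGA-GFP, 1% FBS, 500 pg/mL TGF-beta final, 18 h; per-cell GFP summed per well; curves fitted and categorized by class.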
TDP1 block: TDP1 (human) enzyme inhibition. Q9NUW8. AID 485290. recombinant TDP1, AlphaScreen DNA substrate cleavage. 0.28% of 350,000 active. Potency, µM (top dose mostly 130 µM), without a hit: top-dose activity change, negative = inhibition, actives largely listed as inhibitors; note: potency is the fitted concentration of half-maximal effect; % is set by controls: 0 for no effect and ±100 for the full control effect; nearly all actives have a fitted effect of over 40% in size
Target sequence (Q9NUW8 whole entry, looked up): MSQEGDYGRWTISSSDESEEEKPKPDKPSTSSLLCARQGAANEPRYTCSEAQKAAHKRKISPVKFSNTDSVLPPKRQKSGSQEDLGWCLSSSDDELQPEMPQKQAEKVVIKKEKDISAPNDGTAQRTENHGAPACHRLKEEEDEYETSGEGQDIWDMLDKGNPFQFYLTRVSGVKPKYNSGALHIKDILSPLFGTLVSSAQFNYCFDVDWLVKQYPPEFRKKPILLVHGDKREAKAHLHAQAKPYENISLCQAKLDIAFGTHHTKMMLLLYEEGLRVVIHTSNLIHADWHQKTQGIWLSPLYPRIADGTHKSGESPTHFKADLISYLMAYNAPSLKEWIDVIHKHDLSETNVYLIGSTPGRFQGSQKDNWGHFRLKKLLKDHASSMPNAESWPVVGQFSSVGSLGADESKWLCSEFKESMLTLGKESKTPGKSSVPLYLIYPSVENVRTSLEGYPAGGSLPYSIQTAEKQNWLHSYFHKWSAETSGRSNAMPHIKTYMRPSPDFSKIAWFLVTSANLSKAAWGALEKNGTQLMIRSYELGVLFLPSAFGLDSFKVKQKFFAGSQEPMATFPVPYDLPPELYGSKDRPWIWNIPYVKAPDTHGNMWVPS
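Compounds were preincubated with Tdp1 (1 nM final) for 15 min at room temperature before substrate (15 nM final) started a 5 min reaction; beads (10 ug/ml final) were then added for 10 min before AlphaScreen detection.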
TDP1 cell CPT: growth inhibition of DT40 Tdp1-/-;hTDP1 cells with camptothecin (screen for TDP1 inhibitors); chicken DT40 Tdp1-/-;hTDP1 cells + 20 nM CPT, ATP luminescence, 48 h; Potency, µM (top dose mostly 46.2 µM), inactives show at the top dose activity change, negative = growth inhibition, actives largely listed as inhibitors; 12% of 420,000 active; note: potency is the fitted concentration of half-maximal effect; % is set by controls: 0 for no effect and ±100 for the full control effect; nearly all actives have a fitted effect of over 55% in size
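Chicken DT40 Tdp1-/- cells complemented with human TDP1, 400 cells/well, exposed to compounds plus 20 nM camptothecin for at least 48 h at 37 C; viability read as ATP content by CellTiter-Glo luminescence.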
Starred values were filed as active, the others as inactive; ? = inconclusive; . = not tested or not shown; [ ] = remark or other dose. Unless noted, calls come from the whole dose curve; as a rule, active = well fitted curve in the direction sought with a large enough effect; inconclusive = small, poorly fitted or top-dose-only effect, or another doubt; inactive = no such curve, though single readings can be large; an effect the other way counts as inactive or inconclusive.

SMILES	HepG2 viability	IL1B secr inh	DT40 TDP1 no CPT	TGFb SMAD3 inh	TDP1 block	TDP1 cell CPT
Cc1nn(-c2ccccc2)c2c1C(c1ccc([N+](=O)[O-])cc1)N1C(=N2)C(=O)Nc2ccccc21 (centres undefined)	11%	-75*	15µM*	?	8%	?
CNC(=O)c1ccc2c(c1)N(Cc1ccccc1Cl)C(=O)c1ccccc1S2	-36%	.	?	-25%	6%	?
O=C(CCN1Cc2ccccc2OC(c2ccccc2F)C1)N1CCC(N2CCCC(O)C2)CC1 (centres undefined)	.	.	-21%	.	.	2%[9.04 µM]
Cc1ccc(C(=O)Nc2ccc3c(c2)CCC3)cc1	-19%	?	-6%	-11%	3%	-15%
CC1CCN(S(=O)(=O)c2cc(C(=O)NCc3ccc(N(C)C)cc3)n(C)c2)CC1	-5%	.	?	-1%	9%	?
CCOC(=O)N1CCN(Cc2nc3c(c(=O)n(C)c(=O)n3C)n2CCCc2ccccc2)CC1	-10%	-11	-30%	-19%	5%	?
Cc1cccc(NC(=S)Nc2cccc3ccccc23)c1	0%	20	-10%	-1%	4%[56.1 µM]	?
COc1ccccc1C(=O)NCC(=O)N1CCN(C/C=C/c2ccccc2)CC1	-16%	-7	?	0%	1%	?
CCn1cc(C(=O)N2CCN(c3cccc(Cl)c3)CC2)c(=O)c2cc(S(=O)(=O)N3CCCCC3)ccc21	6%	.	1%	?	0%	-10%
Cc1ccc(N2C(=O)C3C(C2=O)N2CCCN2C3c2ccccc2)cc1C (centres undefined)	3%	0	-7%	0%	5%	1%
CC(C)(C)NC[C@H](O)COc1cccc2c1CCC(=O)N2	.	.	.	.	10%[21 µM]	.
O=C(COc1ccc(Br)cc1)N(Cc1nnc(-c2ccccc2Cl)o1)C1CC1	-44%	-4	23µM*	-10%	.	23µM*
COC(=O)c1ccc(CSc2nnc(-c3c[nH]c4ccccc34)n2-c2ccccc2)cc1	-18%	?	16µM*	?	-5%	21µM*
CC(C)[C@@H](CC(=O)N[C@@H]1CCCC[C@H]1C(=O)N[C@H](CC(=O)N[C@@H](CCC(=O)O)CC(=O)O)Cc1ccccc1)NC(=O)C[C@H](Cc1c[nH]c2ccccc12)NC(=O)[C@@H]1CNCC[C@H]1N	.	.	.	.	0%	.
Cc1c(C(=O)N2CCN(S(=O)(=O)c3cccs3)CC2)oc2ccc(F)cc12	7%	-10	16µM*	6%	-1%	?
Cc1ccc(C)c(NC(=O)C(NS(=O)(=O)c2ccc3c(c2)CCC(=O)N3)c2ccccc2)c1 (centres undefined)	-23%	.	-16%	0%	5%	?
O=C1c2ccccc2C(=O)N1/N=C/c1ccc(Oc2ccc([N+](=O)[O-])cn2)cc1	-12%	8	-8%	?	8%	2%
O=c1[nH]c(-c2ccncc2)nc2ccccc12	-5%	17	?	5%	1%	21µM*
CCOC(=O)c1cc(-c2ccccc2)nc2nc(N3CCCCC3)sc12	0%	15	?	12%	-4%	?
N#Cc1c(NC(=O)Cn2c(=O)oc3ccccc32)oc(-c2ccccc2)c1-c1ccccc1	8%	0	8.2µM*	?	9%	9.2µM*
C/C(=N\NC(=S)NC1CCCCC1)c1ccccc1	5%	19	29µM*	0%	0%	?
O=C(Cc1ccccc1)NCCc1ccc(Cl)cc1Cl	7%	17	-8%	-2%	0%	9%
COC(=O)c1ccc(CSC(=N)N)o1	-21%	.	?	0%	2%	16µM*
